Screens (PubChem BioAssay)
A selection follows.
aSyn 5UTR act: Activators via SNCA 5'UTR binding, MLPCN; alpha-synuclein 5'UTR reporter, activators screen; activity score, % (tested at 7.5 µM), hits read low; 300,000 compounds, 7.1% hits; in the data active means activity score below about -60%
Numbers stand for hits; - = inactive.

SMILES	aSyn 5UTR act
Cc1cc(N2CCOCC2)nc(SCC(=O)c2ccccc2)n1	-93.6
Cc1cccnc1NC(=O)Nc1ccccc1	-141
O=c1[nH]c2ccccc2nc1-c1ccc(Cl)cc1	-72
NCCOc1ccc(C2CCCCC2)cc1	-
O=C(Nc1nnc(-c2ccco2)s1)C1CCCCC1	-95
Cc1cc(NC(=S)NC(=O)C2CC2)ccc1Br	-114.0
Cc1nc(Nc2ccccc2)sc1C(=O)c1ccc(F)cc1	-94.1
Oc1[nH]c2ccccc2c1C=Nc1ccccc1	-130
O=C1Nc2ccccc2/C1=N/c1sc2c(c1C(=O)NCCc1ccccc1)CCCC2	-87
O=C(CSc1nc2ccccc2s1)N/N=C/c1ccccc1C(=O)O	-90
Cc1cc(C(=O)N/N=C/c2ccc([N+](=O)[O-])s2)n[nH]1	-
COc1ccc(OC)c(NC(=O)c2[nH]c(C)c(C(C)=O)c2C)c1	-85
CNC(=O)c1cc2c(s1)-c1ccccc1CC2	-132.9
O=C(CCl)NCCN1C(=O)S/C(=C\c2cccnc2)C1=O	-99
CC(C)Cc1cc(C(=O)Nc2ccc(F)cc2F)no1	-138.6
Cc1cccc(CN2C(=O)N/C(=C/c3ccc(C)s3)C2=O)c1	-88
Nc1cc(Cl)ccc1C(=O)OCC(=O)N1CCCC1	-69
O=C(Nc1ccccc1F)Oc1cccc(OC(=O)Nc2ccccc2F)c1	-108
O=C(Nc1ccccc1)Nc1scc2c1c(=O)oc1ccccc12	-123
COc1cc(C=O)ccc1OS(=O)(=O)c1ccccc1[N+](=O)[O-]	-118.7
CN(CC(=O)Nc1cccc(F)c1)C(=O)CCCNC(=O)c1ccc(Cl)cc1	-91
CNC(=O)c1cccnc1Nc1cccc(C(F)(F)F)c1	-148.1
CCC(Sc1nncn1C)C(=O)Nc1nnc(-c2ccccc2Cl)s1 (centres undefined)	-64
O=C(Nc1ccccc1)OCCCc1ccccc1	-119
c1c2c(cc3sc(N4CCOCC4)nc13)OCCO2	-
SMILES	aSyn 5UTR act
c1ccc(Cn2ccc(-c3cnc(-c4ccccc4)s3)n2)cc1	-105.6
O=C(NC1CC1)c1ccc2c(Cl)c3c(nc2c1)CCCC3	-87
Nc1cnnc(N/N=C\c2ccccc2)c1Cl	-92
C/C(=N/NC(=O)c1cc(C2CC2)[nH]n1)c1cccs1	-
CCC(=O)Nc1cccc(NC(=O)c2ccc(Br)cc2)c1	-116.7
COc1ccc(-c2nc(C3CCCCC3)no2)cc1OC	-162
CNc1nnc(-c2cc3cc(Cl)ccc3oc2=O)s1	-77
O=C(Nc1ccccc1)c1ccn[nH]1	-191
CCOC(=O)c1sc(NC(=O)Nc2ccccc2Cl)cc1C	-94.9
COc1ccccc1NC(CC(=O)c1ccccc1)C(=O)OCC(=O)c1ccc(C)c(C)c1 (centres undefined)	-127
CN(C1=C(NC(=O)c2ccc(Cl)cc2)C(=O)c2ccccc2C1=O)c1ccccc1	-83.4
COc1ccc(NC(=O)c2cccnn2)cc1	-97
O=C(NCCN1CCOCC1)c1cc(-c2ccccc2)on1	-130
C=CCOc1c(Br)cc(/C=N/Nc2ccc(C(=O)O)cc2)cc1OCC	-123
CSc1nc(O)c(/C=C2\C=Nc3ccccc32)[nH]1	-221.3
CCn1nnc2cc(C(=O)NCCc3ccccc3F)ccc21	-
COc1ccc(C2C(C#N)=C(N)N(c3ccccc3)C3=C2C(=O)CCC3)cc1Cn1cc([N+](=O)[O-])cn1 (centres undefined)	-
c1ccc(CSc2ccc(-c3ccc4c(c3)OCO4)nn2)cc1	-150
CC1=C/C(=C(/c2cc(C)c(O)c(Br)c2)c2ccccc2S(=O)(=O)O)C=C(Br)C1=O	-
Clc1ccc(COn2ccnc2)cc1Cl	-104
COc1cc(C=C2C(=O)OC(C)(C)OC2=O)ccc1OCC(=O)Nc1ccccc1	-122.8
Cc1cccc(/C(N)=N/OC(=O)Cc2ccccc2)c1	-142.4
COc1cc(N=Nc2ccc3ccccc3c2)ccc1O	-144.2
O=C(/C=C/c1ccc(-c2ccccc2[N+](=O)[O-])o1)c1ccco1	-136
Cc1cc(C)c(S(=O)(=O)Nc2ccc3c4c(cccc24)CC3)c(C)c1	-
SMILES	aSyn 5UTR act
O=C(O)c1ccc(/C=N/Nc2ccc(C(F)(F)F)cn2)cc1	-172
CCOC(=O)C1=C(CSc2nc(-c3ccccc3)ccc2C#N)OC(N)=C(C#N)C1c1ccccc1 (centres undefined)	-103
Cc1ccc(OCCn2nc3ccccc3n2)c(C)c1	-90
CC(C)n1cc(CN2CCCC(C(=O)Nc3cccc(-c4cc5ccccc5[nH]4)c3)C2)cn1 (centres undefined)	-
CC(C)(C)C(=O)NC(=S)Nc1sc2c(c1C#N)CCCCC2	-106
Cc1nc(NC(=O)Nc2ccc(Cl)cc2)sc1C	-164
O=C(Nc1cccnc1Cl)c1cc2ccccc2o1	-166.1
CCn1c(C)cc(/C=C2/SC(=O)N(C(C)C(=O)OC)C2=O)c1C (centres undefined)	-156
CC1CCCCN1C(=O)CSc1ccc(-c2ccc(F)cc2)nn1 (centres undefined)	-76.4
Cc1ccc(C2CC(c3ccco3)=NN2S(C)(=O)=O)cc1 (centres undefined)	-63
CC1CC1C(=O)Nc1ccc(-c2ccccc2)cc1 (centres undefined)	-152
O=C1C2C3C=CC(CO)(O3)C2C(=O)N1c1ccc(-c2ccccc2)cc1 (centres undefined)	-85
CS(=O)Cc1cc(Sc2ccccc2)nc(-c2cccnc2)n1 (centres undefined)	-65.7
CC(C)OCCCNC(=O)C(=O)N/N=C/c1ccc(OCc2ccccc2)cc1	-67
O=C(N/N=C1\CCc2ccccc21)c1ccncc1	-159.5
CCCCNC(=O)c1cc2ccccc2s1	-108.1
CCCSc1nsc(NC(=O)c2cccnc2OCC)n1	-72.1
CC/C(C)=N\Nc1nc(-c2cc3cc(OC)ccc3oc2=O)cs1	-118.9
O=C(/C=C/c1cccs1)Nc1ccc(N2CCOCC2)c(S(=O)(=O)Nc2ccccc2Cl)c1	-139
Cn1ccsc1=NC(=O)c1cccc(OC(F)F)c1	-128
Cc1cc(N/N=C/c2ccccc2[N+](=O)[O-])nc(-n2nc(C)cc2C)n1	-
Cc1cc(NC(=O)COc2cccc3cccnc23)no1	-95.6
CCC(=O)Nc1nc2ccc3sc(C)nc3c2s1	-86
O=C(Nc1cc(C(F)(F)F)ccc1N1CCOCC1)c1ccc2ccccc2n1	-80
Cn1c(=O)n(/N=C/c2ccccc2)c2ccccc21	-107
SMILES	aSyn 5UTR act
COc1ccc(/C=C/c2nc(N)nc(-c3ccccc3O)n2)cc1	-116.2
N#Cc1nc(-c2cccc3ccccc23)oc1NCCN1CCCCC1	-63
COc1ccc(-c2ccc3oc(-c4ccsc4)cc3c2)cc1	-140
O=C(CNC(=S)NC(=O)c1ccco1)c1ccccc1	-79.7
CCOC(=O)c1ccc(NC(=O)COc2ccc(CNC3CCCCC3)cc2OC)cc1	-63
O=C(NCCSc1ccccc1)c1cncc(Br)c1	-132.2
COc1ccc(OCC(=O)Nc2cccc(-c3nc4ccccc4[nH]3)c2)cc1	-159.0
O=C(NCCc1ccccn1)c1cc2ccccc2o1	-101.7
Cc1cc(-c2nnc(CSc3nnc(NC(=O)c4ccc(C(C)(C)C)cc4)s3)o2)ccc1[N+](=O)[O-]	-110
COC(=O)c1c(-c2ccccc2)csc1NC(=O)c1ccco1	-168.2
Cc1ccc(-c2nnc(COC(=O)c3cccs3)o2)cc1	-64
CC(C)N1CCc2c(sc(NC(=O)c3ccc(S(=O)(=O)N4CCc5ccccc54)cc3)c2C(N)=O)C1	-102.8
COc1ccc(-c2cn3cc(Br)cnc3n2)cc1	-123
N=C1C(c2nc3ccccc3[nH]2)=C(O)CN1c1ccccc1	-293
CCN(CC)C(=O)Oc1ccc2c(=O)c(-c3ccccc3)coc2c1	-89.9
O=C(Cc1ccccc1)NC(=S)Nc1ccc2oc(-c3ccccc3F)nc2c1	-187
Cn1c2ccccc2c(=O)c2cc(C#CC3(O)CCCCC3)ccc21	-
